Sampled rows, rich in hits. Any-hit rate of the full collection: about 19%.
DT40 TDP1 CPT = qHTS for Inhibitors of human tyrosyl-DNA phosphodiesterase 1 (TDP1): qHTS in cells in presence of CPT | chicken DT40 Tdp1-/-;hTDP1 cells + 20 nM CPT, ATP luminescence, 48 h | hit rate 12% among 420,000 | AID 686979, 2013 | Potency, µM (top dose mostly 46.2 µM), most hits filed as inhibitors; further: nearly all actives have a fitted effect of over 55% in size
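Chicken DT40 Tdp1-/- cells stably complemented with human TDP1 were seeded at 400 cells/well in medium containing 20 nM camptothecin, exposed to pin-transferred compounds, and grown at 37 °C for at least 48 hr. Viability was read as ATP luminescence.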
DT40 TDP1 no CPT = qHTS for Inhibitors of human tyrosyl-DNA phosphodiesterase 1 (TDP1): qHTS in cells in absence of CPT | DT40 Tdp1-/- hTDP1 cells, no CPT, ATP luminescence, 48 h | Potency, µM (series often up to 46.2 µM), hits mostly inhibitors | hit rate 15% among 420,000; further: nearly all actives have a fitted effect of over 55% in size
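Compound effects on proliferation are scored in DT40 Tdp1-/-;hTDP1 cells in the absence of CPT. ATP levels (CellTiter-Glo luminescence) are recorded after a ≥48 hr, 37 °C incubation.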
VP16 counter = VP16 counterscreen qHTS for inhibitors of ROR gamma transcriptional activity. Drosophila S2 Gal4-VP16 UAS-luciferase, luminescence, 20 h. Potency, µM (top dose mostly 53.6 µM), usual class: inhibitors. hit rate 3.5% among 310,000. AID 2546, 2010;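 further: Gal4-VP16 expression switched on by copper sulfate through the metallothionein promoter; nearly all actives have a fitted effect of over 50% in size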
TDP1 inh = qHTS Assay for Inhibitors of Tyrosyl-DNA Phosphodiesterase (TDP1) | recombinant TDP1, AlphaScreen DNA substrate cleavage | Tyrosyl-DNA phosphodiesterase 1 (Homo sapiens), Q9NUW8 | Potency, µM (doses to about 130 µM), hits mostly inhibitors | hit rate 0.28% among 350,000; further: nearly all actives have a fitted effect of over 40% in size
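Enzyme-compound mixtures sat 15 min at room temperature, followed by a 5 min reaction with 15 nM final substrate and 10 min with AlphaScreen beads. Recombinant human Tdp1 was used at 1 nM final.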
RORg inh = qHTS for inhibitors of ROR gamma transcriptional activity | Drosophila S2 Gal4-RORgamma UAS-luciferase reporter, 20 h | Potency, µM (series often up to 53.6 µM), most hits filed as inhibitors | hit rate 5.4% among 310,000; further: nearly all actives have a fitted effect of over 60% in size
Target sequence (P51450 whole entry, looked up, the tested form may be a part): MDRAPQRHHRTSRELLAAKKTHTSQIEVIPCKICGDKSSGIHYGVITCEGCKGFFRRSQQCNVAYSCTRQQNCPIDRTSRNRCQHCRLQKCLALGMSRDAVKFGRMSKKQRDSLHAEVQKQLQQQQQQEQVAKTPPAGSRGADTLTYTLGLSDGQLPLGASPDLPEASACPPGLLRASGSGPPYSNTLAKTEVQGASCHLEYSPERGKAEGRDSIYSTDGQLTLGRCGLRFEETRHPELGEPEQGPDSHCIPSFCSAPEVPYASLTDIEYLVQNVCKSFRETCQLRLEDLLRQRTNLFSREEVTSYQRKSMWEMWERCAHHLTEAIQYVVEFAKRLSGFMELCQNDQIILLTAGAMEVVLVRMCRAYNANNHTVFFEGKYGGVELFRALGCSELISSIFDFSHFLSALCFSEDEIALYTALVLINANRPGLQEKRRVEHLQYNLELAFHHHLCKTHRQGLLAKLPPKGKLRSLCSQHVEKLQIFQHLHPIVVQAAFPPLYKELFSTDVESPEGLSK
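Compounds are pin-transferred onto Drosophila Schneider cells expressing a copper-inducible Gal4–ROR gamma transactivation domain fusion. After 1 hr, copper sulfate is added to 700 uM final; luciferase is read 20 hr later.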
Hits are given with their value; i = inactive; ? = inconclusive; nt = no result shown; [ ] = another dose, or the depositor's remark. The call rests on the fitted dose curve; in most records, active means well fitted curve in the direction sought with a large enough effect; inconclusive means small, poorly fitted or top-dose-only effect, or another doubt; inactive means no such curve, though single readings can be large; an effect the other way counts as inactive or inconclusive.

SMILES	DT40 TDP1 CPT	DT40 TDP1 no CPT	VP16 counter	TDP1 inh	RORg inh
Cc1ccnc2ncccc12	i	i	nt	nt	nt
COc1ccc(Cl)cc1NC(=O)COC(=O)c1cc(NS(=O)(=O)c2cccs2)ccc1O	i	i	i	i	?
Cc1ccc2cc(C#N)c(N3CCCN(C(=S)NCCCN(C)C)CC3)nc2c1	16µM	15µM	i	nt	i
Cc1c(N(C)S(=O)(=O)c2cc(C(=O)NCC3CCCO3)ccc2Cl)c(=O)n(-c2ccccc2)n1C (stereo not given)	i	i	nt	nt	nt
COc1cccc(-c2nc(CS(=O)(=O)CC(=O)NCc3ccccc3)c(C)o2)c1	?	?	i	i	i
CCN(Cc1cccc(S(=O)(=O)O)c1)c1ccc(C(=C2C=CC(=[N+](CC)Cc3cccc(S(=O)(=O)O)c3)C=C2)c2ccccc2S(=O)(=O)[O-])cc1	2µM	13µM	nt	nt	nt
CCOc1cc(NC(=S)Nc2cccc(C)c2)c(OCC)cc1NC(=O)CC(C)C	?	i	20µM	i	6.3µM
CCCCc1ccc(NC(=O)N2CCN(c3cc(C)nc4ccccc34)CC2)c(C)c1	?	?	i	nt	?
COc1ccccc1NC(=O)c1sc2nc(C)c(C(=O)Nc3ccc(C)cc3C)c(-c3ccc(Br)cc3)c2c1N	i	i	nt	i	nt
Cc1ccc2c(=O)cc(C(=O)Nc3ccc(S(=O)(=O)N4CCCC(C)C4)cc3)oc2c1C (stereo not given)	?	?	nt	i	nt
COc1ccc2c(c1)[C@H]1[C@H](CO2)[C@H](c2ccccc2)[C@]2(C)C(=O)Nc3ccccc3C(=O)N12	?	?	nt	i	nt
Cc1nc(SC2CC(=O)N(c3ccccc3)C2=O)n[nH]1 (stereo not given)	1.5µM	5.2µM	4.5µM	i	4.5µM
COC(=O)c1[nH]c2ccccc2c1NC(=O)/C=C/c1ccc2c(c1)OCO2	i	i	i	i	i
O=C1NC(c2ccc(-c3ccccc3[N+](=O)[O-])o2)C(C(=O)c2ccccc2)C(O)(C(F)(F)F)N1 (stereo not given)	?	?	i	i	i
CCCc1ccc(S(=O)(=O)N2CCC(c3nnnn3-c3ccc(OC)cc3)CC2)cc1	i	i	nt	i	nt
CCOC(=O)c1ccc(N2C(=O)c3[nH]nc(-c4ccc(C)cc4)c3C2c2cccc(F)c2)cc1 (stereo not given)	23µM	?	nt	i	nt
CCOC(=O)C1CCN(C(=O)c2ccc3c(c2)NC(=O)/C(=C\c2cccc(C)c2)S3)CC1	?	18µM	?	i	i
Cc1ccc(-c2nnc3c4ccccc4c(C)nn23)cc1S(=O)(=O)N1CCN(CCO)CC1	?	18.4µM	i	i	i
N#Cc1cccnc1N1CCN(C(C(=O)NC2CCCC2)c2ccco2)CC1 (stereo not given)	i	?	nt	nt	nt
Cc1cccc(NC(=O)c2ccc(OCc3c(C)noc3C)cc2)n1	?	13µM	nt	i	nt
CCCN(C(=O)c1ccc(S(=O)(=O)N2CCCC2)cc1)C1CCS(=O)(=O)C1 (stereo not given)	i	i	nt	i	nt
Cc1cccc(Nc2nnc(SCC(=O)NC3CCCc4ccccc43)s2)c1C (stereo not given)	14.6µM	8.2µM	i	i	i
Cc1ccc(S(=O)(=O)NC(=O)c2cc(C)n(CCCN3CCOCC3)c2C)cc1	i	i	i	i	i
Cc1ccccc1NC(=O)c1ccc(N/N=C/c2ccccc2O)c([N+](=O)[O-])c1	8.2µM	10µM	i	i	i
CCOc1cc(/C=N\O)cc(Cl)c1OCC	i	i	i	i	i
SMILES	DT40 TDP1 CPT	DT40 TDP1 no CPT	VP16 counter	TDP1 inh	RORg inh
O=C(Nc1cnc2ccccc2c1)c1ccncc1	?	?	i	i	i
COc1c(OC(C)=O)ccc(/C=C/c2ccc3ccccc3n2)c1[N+](=O)[O-]	?	?	?	i	?
COCCn1c(SCC(=O)c2ccc3c(c2)OCCO3)nnc1-c1ccoc1C	14.6µM	10.3µM	i	i	i
CCc1ccc(NC(=O)CSc2c(C)cnc3c2c(=O)n(C)c(=O)n3C)cc1	23µM	23µM	nt	i	nt
S=C(NCc1ccc(Cl)cc1)NCc1ccco1	i	i	10µM	i	7.08µM
COc1ccc(CNC(=O)C[C@H]2C[C@H](C(=O)N3CCOCC3)[C@@]3(CCC4CCCC4)c4[nH]c5cc(CCC(=O)N(C)C)ccc5c4CCN3C2=O)cc1OC	?	?	nt	i	nt
CS(=O)(=O)N(CCc1ccccc1)CC(=O)N1CCN(c2ccc(F)cc2)CC1	?	23µM	i	i	i
N#Cc1ccc(/C=N/NC(=O)CCc2ccc(S(=O)(=O)N3CCOCC3)cc2)cc1	i	?	i	i	i
COc1ccc(OCC2CCCN(Cc3nc(CC4CC4)no3)C2)cc1 (stereo not given)	i	i	i	i	i
COc1ccc(Cl)cc1NC(=O)CNC(c1ccccc1)c1ccccc1	?	?	2.5µM	i	?
CCOc1cc(CNC(=O)C2COc3ccccc3C2)cc(OCC)c1OCC (stereo not given)	15µM	?	nt	i	nt
Cc1cc2c(cc(C(=O)OC(C(=O)NCc3ccco3)C(C)C)n2C)o1 (stereo not given)	26µM	18µM	i	i	i[10 µM]
CC1=CC(=O)C=C(C)C1=NOc1ccccc1[N+](=O)[O-]	1.3µM	2.06µM	?	i	10µM
CCOC(=O)C1=CCN(S(=O)(=O)c2ccccc2C)C1c1ccc(Cl)cc1 (stereo not given)	?	15µM	nt	nt	nt
Cc1cccc(C)c1-n1nnnc1C(c1ccccc1)N1CCN(C/C=C/c2ccccc2)CC1 (stereo not given)	20.6µM	16.4µM	nt	nt	nt
COc1ccccc1N1CCN(C(=O)c2ccc(N3CCCC3=O)cc2)CC1	i	i	i	i	i
CCc1ccc(C(=O)CSc2n[nH]c(-c3ccncc3)n2)cc1	i	i	11µM	i	i
COC(CN(C(=O)CCl)C(C(=O)NC1CCCCC1)c1ccc(Cl)cc1)OC (stereo not given)	5.2µM	3.3µM	i	i	i
Cc1ccc(S(=O)(=O)c2nc(-c3ccccc3)oc2SCC(=O)NCC2CCCO2)cc1 (stereo not given)	?	?	i	i	?
COc1ccc(CCNC(=O)c2ccc3c(c2)CCN3S(=O)(=O)c2ccccc2)cc1OC	16.4µM	?	nt	i	nt
CCOc1ccccc1N1CCN(C(=O)c2ccc(Cl)c(S(=O)(=O)N3CCCCC3)c2)CC1	?	?	nt	i	nt
COc1ccc(-c2ccc3oc(-c4ccsc4)cc(=O)c3c2)cc1F	i	i	nt	i	nt
C[C@@H]1CN([C@@H](C)CO)S(=O)(=O)c2ccc(/C=C/c3ccccc3)cc2O[C@@H]1CN(C)Cc1ccc(C(=O)O)cc1	16µM	21µM	nt	nt	nt
COc1ccc(NC(=O)C(NCC(C)C)c2ccccc2)cc1Cl (stereo not given)	i	i	i	?	i
O=C(O)c1ccc(/C=C/c2ccc3cccc(O)c3n2)cc1	i	18µM	0.56µM	i	2.8µM
SMILES	DT40 TDP1 CPT	DT40 TDP1 no CPT	VP16 counter	TDP1 inh	RORg inh
O=C(CCN1CCCCCC1)c1ccccc1	3.3µM	3.7µM	i	i	i
O=Cc1sc([O-])nc1-[n+]1ccc2ccccc2c1	i	i	i	i	i
CC1CC(=O)N(c2ccc(NCc3ccc(Cl)cc3)c([N+](=O)[O-])c2)C1=O (stereo not given)	?	?	?	i	?
COc1ccc(C(=O)NCC(c2cccnc2)N2CCN(c3ccccc3)CC2)cc1 (stereo not given)	?	16µM	nt	i	nt
CCOc1ccc(C(=O)NCCc2sc(-c3cccc(F)c3)nc2C)cc1OCC	18.4µM	?	nt	i	nt
Cc1cccc(C(=O)Nc2sc(C(=O)N3CCCC3)c(C)c2C#N)c1	?	?	i	i	i
Cc1cccc(Cn2c(SCc3ccc(C(=O)NCc4cccs4)cc3)nc3ccncc32)c1	?	23µM	nt	i	nt

Screening results: PubChem, National Center for Advancing Translational Sciences (NCATS)
